Assay [1] in a line: antimalarial activity against Dd2 strain (AID 2302;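 active means growth inhibition above 50% at the single 2 µM test dose, taken to imply half-maximal potency below 2 µM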;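 further: 0% = DMSO untreated growth and 100% = chloroquine plus artemisinin killed control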). As to conditions: P. falciparum Dd2 in RBCs, LDH growth readout, 72 h; at 2 µM; active compounds read high.
Assay [2] in a line: human hepatoma cell viability loss – ATP luminescence, cytotoxicity control for P. falciparum antimalarial project, primary screen (AID 2303;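 active means inhibition above 50%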;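 further: 0% = DMSO wells and 100% = digitonin-killed cells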). As to conditions: HepG2 viability, 24-48 h, at 10 µM, active compounds read high.
Assay [3] concerns the target L-lactate dehydrogenase (Plasmodium falciparum (isolate CDC / Honduras)) (UniProt Q27743). Put plainly: PfLDH activity inhibition – cell lysate, 3D7 strain, counter-screen for P. falciparum growth inhibition project (AID 2304).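 Further: 0% = vehicle and 100% = reference inhibitor.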 Conditions: P. falciparum 3D7 crude extract, LDH APAD/NBT absorbance; at 2 µM; active compounds read high.
Assay [4] in a line: inhibition of 3D7 malaria parasite growth – strain 3D7 (AID 2306).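 Further: 0% = DMSO wells and 100% = chloroquine plus artemisinin control wells.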 Conditions: P. falciparum 3D7 erythrocytic growth, LDH absorbance, 72 h; at 2 µM; active compounds read high.
In assay [5] the target is Calcium-dependent protein kinase 1 (Plasmodium falciparum (isolate 3D7)) (UniProt P62344). The experiment in a line: PfCDPK1 kinase inhibitors, biochemical, TCAMS library (AID 1159585; cut-off not given, nearly all actives have IC50 up to about 0.98 µM;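 further: inhibitors leave more ATP so luminescence rises with inhibition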). As to conditions: recombinant PfCDPK1, Kinase-Glo ATP depletion luminescence. Background: Kinase-Glo reads ATP consumption through a luciferase reaction.
The target in assay [6] is Plasmodium falciparum protein kinase 6 (PK6, PF3D7_1337100) (UniProt Q8IDW1). The experiment in a line: PfPK6 kinase inhibitors, biochemical, TCAMS library (AID 1159586). Conditions: recombinant PfPK6, Kinase-Glo ATP depletion luminescence.
Assay [7] has as its target Protein kinase 7 (PK7), Plasmodium falciparum 3D7 (PF3D7_0213400) (UniProt Q7YTF7). Put plainly: inhibition of Plasmodium PK7 catalytic activity – biochemical, TCAMS antimalarial set, Kinase-Glo luminescence (AID 1159587). As to conditions: recombinant PfPK7, Kinase-Glo ATP depletion luminescence.
The target of assay [8] is Calcium-dependent protein kinase 4 (Plasmodium falciparum (isolate 3D7)) (UniProt Q8IBS5). Put plainly: PfCDPK4 kinase inhibitors, biochemical, TCAMS library (AID 1159588; cut-off not given, nearly all actives have IC50 up to about 0.91 µM). As to conditions: recombinant PfCDPK4, Kinase-Glo ATP depletion luminescence.

SMILES strings stand for the structures. A number with no mark means an inactive call. For some assays here: Results with a measured potency or affinity are listed apart. The source made the active and inactive calls. Unless noted, how the calls were made is not given here.

From PubChem BioAssay come the findings set out here.

Sequence of Plasmodium falciparum protein kinase 6 (PK6, PF3D7_1337100) (Q8IDW1 1-305): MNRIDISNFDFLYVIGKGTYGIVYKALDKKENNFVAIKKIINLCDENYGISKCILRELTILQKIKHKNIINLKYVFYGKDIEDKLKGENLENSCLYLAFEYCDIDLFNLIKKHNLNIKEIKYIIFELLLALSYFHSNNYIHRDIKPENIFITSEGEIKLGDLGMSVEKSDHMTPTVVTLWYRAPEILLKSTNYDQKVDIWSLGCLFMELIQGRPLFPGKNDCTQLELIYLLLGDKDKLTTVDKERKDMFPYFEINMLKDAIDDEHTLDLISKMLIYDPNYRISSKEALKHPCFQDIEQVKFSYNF
Sequence of Calcium-dependent protein kinase 4 (Plasmodium falciparum (isolate 3D7)) (Q8IBS5 whole entry, looked up): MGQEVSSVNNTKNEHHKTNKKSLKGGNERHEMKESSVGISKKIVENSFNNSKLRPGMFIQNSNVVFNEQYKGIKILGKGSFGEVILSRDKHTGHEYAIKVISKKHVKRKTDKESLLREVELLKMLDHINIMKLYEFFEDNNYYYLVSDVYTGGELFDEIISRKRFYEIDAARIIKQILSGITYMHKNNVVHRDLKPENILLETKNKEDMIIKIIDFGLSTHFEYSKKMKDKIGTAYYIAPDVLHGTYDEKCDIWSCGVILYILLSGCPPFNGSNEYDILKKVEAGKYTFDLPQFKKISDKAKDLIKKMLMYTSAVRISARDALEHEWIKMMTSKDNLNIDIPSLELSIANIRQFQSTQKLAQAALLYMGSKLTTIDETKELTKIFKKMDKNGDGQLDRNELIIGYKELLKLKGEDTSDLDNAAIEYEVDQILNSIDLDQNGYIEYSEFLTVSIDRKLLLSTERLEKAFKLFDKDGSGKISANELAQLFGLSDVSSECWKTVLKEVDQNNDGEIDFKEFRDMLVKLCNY
Sequence of L-lactate dehydrogenase (Plasmodium falciparum (isolate CDC / Honduras)) (Q27743 whole entry, looked up): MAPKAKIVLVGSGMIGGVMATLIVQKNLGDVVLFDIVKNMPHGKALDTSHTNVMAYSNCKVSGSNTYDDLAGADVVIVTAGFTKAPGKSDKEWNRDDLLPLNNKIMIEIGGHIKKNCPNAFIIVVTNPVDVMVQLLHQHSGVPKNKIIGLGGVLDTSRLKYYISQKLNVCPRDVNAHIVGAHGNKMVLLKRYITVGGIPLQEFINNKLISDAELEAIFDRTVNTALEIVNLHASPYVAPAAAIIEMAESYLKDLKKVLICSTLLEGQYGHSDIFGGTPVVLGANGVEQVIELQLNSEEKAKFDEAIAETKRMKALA
Sequence of Calcium-dependent protein kinase 1 (Plasmodium falciparum (isolate 3D7)) (P62344 whole entry, looked up): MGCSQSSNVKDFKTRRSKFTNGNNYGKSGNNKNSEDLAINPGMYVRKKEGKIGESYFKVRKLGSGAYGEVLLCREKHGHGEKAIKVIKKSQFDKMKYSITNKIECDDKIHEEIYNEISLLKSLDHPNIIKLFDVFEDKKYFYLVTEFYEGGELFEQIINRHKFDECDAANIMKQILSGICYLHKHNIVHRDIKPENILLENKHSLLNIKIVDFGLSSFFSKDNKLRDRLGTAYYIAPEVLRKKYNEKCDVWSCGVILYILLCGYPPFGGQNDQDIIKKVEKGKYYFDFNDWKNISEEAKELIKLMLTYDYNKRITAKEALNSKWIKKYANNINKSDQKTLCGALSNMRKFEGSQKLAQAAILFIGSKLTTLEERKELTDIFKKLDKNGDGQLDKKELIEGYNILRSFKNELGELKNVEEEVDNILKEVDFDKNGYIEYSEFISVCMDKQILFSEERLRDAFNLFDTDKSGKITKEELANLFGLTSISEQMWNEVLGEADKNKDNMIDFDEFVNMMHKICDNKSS
Sequence of Protein kinase 7 (PK7), Plasmodium falciparum 3D7 (PF3D7_0213400) (Q7YTF7 1-343): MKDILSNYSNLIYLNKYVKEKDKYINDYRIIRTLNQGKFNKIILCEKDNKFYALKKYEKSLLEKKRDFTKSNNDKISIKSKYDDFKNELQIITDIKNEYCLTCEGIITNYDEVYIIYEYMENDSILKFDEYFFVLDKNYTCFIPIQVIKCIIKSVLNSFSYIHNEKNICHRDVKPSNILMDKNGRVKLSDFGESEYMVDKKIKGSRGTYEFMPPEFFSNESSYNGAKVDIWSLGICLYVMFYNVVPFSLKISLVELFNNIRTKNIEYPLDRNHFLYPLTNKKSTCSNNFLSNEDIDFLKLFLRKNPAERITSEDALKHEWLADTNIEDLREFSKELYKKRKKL

With `O=C(N[C@@H](CC1CCCCC1)C(=O)NC1CCCc2ccccc21)c1ccc(O)c(-c2cccc([N+](=O)[O-])c2)c1` (some centres not stated), the growth inhibition in assay [1] was 98% (active); in assay [4], 99% (active). Moreover, the results for the inhibition in assay [2] and in assay [3] were -12% and 1%, respectively. Also, the outcome in assay [5], in assay [6], in assay [7] and in assay [8] was inactive.

Regarding `O=C(/C=C/c1ccc(Cl)cc1)NCCCCCN1CCCC(C(=O)Nc2ccc(Cl)cc2)C1` (configuration not stated), the growth inhibition in assay [1] is 6%; in assay [4] it was 94% (active). Besides, the inhibition (as a rule, the relative decrease from the control value, in per cent) in assay [2] is 24%; in assay [3] it was 8%. The result in assay [5], in assay [6], in assay [7] and in assay [8] was inactive.

Regarding `CNCc1cccc(-c2ccc3ccnc(N)c3c2)c1`, the growth inhibition in assay [1] is 98% (active); in assay [4], 101% (active). Also, the inhibition in assay [2] was 20%; in assay [3], 3%. For the same compound, the outcome in assay [5], in assay [6], in assay [7] and in assay [8] was inactive.

As to `COc1ccc2nccc([C@@H](O)CN3CCC(NC(=O)C(c4ccccc4C)N4CCC(Cc5ccccc5)CC4)CC3)c2c1` (some centres not stated), the growth inhibition in assay [1] was 97% (active); in assay [4], 102% (active). The inhibition in assay [2] is 10%; in assay [3] it was 3%. Moreover, the outcome in assay [5], in assay [6], in assay [7] and in assay [8] was inactive.

Turning to `CCNc1cc(C(=O)N[C@@H](Cc2ccccc2)[C@H](O)CNC(C)Cc2cccc(Cl)c2)cc(N2CCCCS2(=O)=O)c1` (some centres not stated), the growth inhibition in assay [1] is 77% (active); in assay [4] it was 98% (active). Besides, the inhibition is -6% in assay [2] and 1% in assay [3]. In addition, the outcome in assay [5], in assay [6], in assay [7] and in assay [8] was inactive.

In the case of `CCCNCc1ccc(-c2ccc(CN(CC3CCCO3)C(=O)COc3ccccc3Cl)cc2)nc1` (configuration not stated), the growth inhibition in assay [1] was 11%; in assay [4] it was 89% (active). The inhibition is 5% in assay [2] and -3% in assay [3]. Besides, the result in assay [5], in assay [6], in assay [7] and in assay [8] was inactive.

As for `CCCN1CCN(CCCNC(=O)c2cc3c(Cl)nc4ccc(C)cc4c3s2)CC1`, the growth inhibition in assay [1] was 27%; in assay [4], 97% (active). Also, the inhibition in assay [2] was 18%; in assay [3], 0%. In addition, the result in assay [5], in assay [6], in assay [7] and in assay [8] was inactive.

On to `COc1ccc(Oc2ccc(-c3c(C)[nH]c(C)cc3=O)cc2)cc1`, for which the growth inhibition in assay [1] is 88% (active); in assay [4], 93% (active). Moreover, the figures for the inhibition in assay [2] and in assay [3] were -12% and -3%, respectively. In addition, the outcome in assay [5], in assay [6], in assay [7] and in assay [8] was inactive.

Regarding `Cc1ccc2nc(C)cc(NN=Cc3cccc(F)c3)c2c1`, the growth inhibition in assay [1] and in assay [4] was 99% (active) each time. For the same compound, the inhibition in assay [2] is 6%; in assay [3] it was -1%. Moreover, the result in assay [5], in assay [6], in assay [7] and in assay [8] was inactive.

With `CCN(CC)CCNC(=O)c1ccc(NC(=O)c2cn(-c3ccccc3)nc2-c2cccs2)cc1`, the growth inhibition in assay [1] is 94% (active); in assay [4] it was 103% (active). Moreover, the inhibition is 30% in assay [2] and -1% in assay [3]. Moreover, the outcome in assay [5], in assay [6], in assay [7] and in assay [8] was inactive.

Regarding `COc1ccc(CNCc2cccc(-c3ccc(-c4nc5c(C)cccc5[nH]4)s3)c2)cc1`, the growth inhibition was 65% (active) in assay [1] and 103% (active) in assay [4]. In addition, the inhibition is 24% in assay [2] and 7% in assay [3]. Moreover, the result in assay [5], in assay [6], in assay [7] and in assay [8] was inactive.

Regarding `Cc1[nH]c(C)c(-c2ccc(OCCn3cnc(Cl)c3Cl)cc2)c(=O)c1Br`, the values for the growth inhibition in assay [1] and in assay [4] were 35% and 95% (active), respectively. In addition, the inhibition in assay [2] and in assay [3] was 2% each time. Further, the result in assay [5], in assay [6], in assay [7] and in assay [8] was inactive.

On to `CC(=O)N1CCC(C(=O)Nc2ccc(-c3cccc(-c4nc5c(C)cccc5[nH]4)c3)cc2)CC1`, for which the growth inhibition in assay [1] is 27%; in assay [4] it was 84% (active). For the same compound, the inhibition was 85% (active) in assay [2] and -1% in assay [3]. In addition, the outcome in assay [5], in assay [6], in assay [7] and in assay [8] was inactive.

For the compound `N#Cc1c(-c2ccccc2)cn2c1[nH]c(=O)c1ccccc12`, the growth inhibition in assay [1] was 95% (active); in assay [4], 92% (active). Further, the inhibition was -1% in assay [2] and 1% in assay [3]. The result in assay [5], in assay [6], in assay [7] and in assay [8] was inactive.

Consider `CC(C)(C)c1ccc(-c2csc(NC(=O)CC(c3ccccc3)c3ccccc3)n2)cc1`, for which the growth inhibition in assay [1] is 64% (active); in assay [4], 86% (active). The results for the inhibition in assay [2] and in assay [3] were 3% and -6%, respectively. The outcome in assay [5], in assay [6], in assay [7] and in assay [8] was inactive.

Take `CCOC(=O)CNC(=O)N1CCN(C(=O)NCC(=O)OCC)CC1`: the growth inhibition was 0% in assay [1] and 93% (active) in assay [4]. For the same compound, the inhibition in assay [2] was -9%; in assay [3], -2%. The result in assay [5], in assay [6], in assay [7] and in assay [8] was inactive.

As to `CC(C)C(=O)NC(c1cccs1)c1cc(Cl)c2cccnc2c1O` (configuration not stated), the growth inhibition in assay [1] and in assay [4] was 91% (active) in each case. Moreover, the inhibition was 23% in assay [2] and -2% in assay [3]. For the same compound, the outcome in assay [5], in assay [6], in assay [7] and in assay [8] was inactive.

For the compound `CCN(CC)CCN(Cc1ccc(-c2ccc(C(F)(F)F)cc2)cc1)C(=O)Cn1c(CCc2ccc(F)c(C#N)c2)nc(=O)c2ccccc21`, the growth inhibition in assay [1] is 55% (active); in assay [4] it was 98% (active). Moreover, the values for the inhibition in assay [2] and in assay [3] were 18% and -2%, respectively. The outcome in assay [5], in assay [6], in assay [7] and in assay [8] was inactive.

As to `CN1CCCC(OC(=O)c2ccccc2)C1` (configuration not stated), the values for the growth inhibition in assay [1] and in assay [4] were -2% and 100% (active), respectively. Also, the results for the inhibition in assay [2] and in assay [3] were 4% and -5%, respectively. Moreover, the outcome in assay [5], in assay [6], in assay [7] and in assay [8] was inactive.
